These results are taken from PubChem BioAssay (NCI).

This is part of a sample that, as a whole, favours compounds with a hit. Of some 83,000 tested, about 20% had one in any assay.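 In brief: 96-well plates, 48 h treatment, single concentration, percent growth endpoint.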 Values without a mark were called inactive. The source made the active and inactive calls. How the source made its calls: active means growth percent below 10; inactive means the rest.

Assay in all cases: NCI-60 one-dose screen, 48 h (100 = growth as untreated, 0 = no growth, -100 = all killed)
Test [1] concerns DU-145 prostate. Conditions: 10 µM unless noted.
For test [2], the system named is K-562 leukemia. The following applies: 10 µM unless noted.
The subject of test [3] is MALME-3M melanoma. Conditions: 10 µM unless noted.
The subject of test [4] is MDA-MB-231 breast. The following applies: 10 µM unless noted.
Test [5] concerns RXF 393 renal. Conditions: 10 µM unless noted.
Test [6] deals with SF-268 CNS. Conditions: 10 µM unless noted.
The test system of test [7] is SF-295 CNS. The following applies: 10 µM unless noted.
The test system of test [8] is SF-539 CNS. The following applies: 10 µM unless noted.
Test [9] deals with UACC-257 melanoma. Conditions: 10 µM.
The test system of test [10] is M14 melanoma. Conditions: 10 µM unless noted.

On to `COc1ccc(Oc2ccc(C3CC(c4cc(OC)c(OC)c(OC)c4)=NN3C(C)=O)cc2)cc1` (stereo not given), for which the growth in test [1] was 40.4%; in test [2], 16.1%; in test [3] it was 33.6%; in [4] it was 40.6%; in [5] it was 17%; in test [6], 38.6%. In addition, the growth in test [7] was 22.5%; in test [8], 46.5%; in [9], 40.3%; in test [10], 27.6%.
As for `COc1ccc(C(=O)c2c(N)c(C#N)cn2-c2cccc(OC)c2)cc1`, the growth in test [1] is 50.6%; in test [2] it was 14.5%; in test [3] it was 40.5%; in test [4], 39.2%; in test [5], 17.3%; in test [6] it was 64.6%. In addition, the growth was -25.5% (active) in test [7], -5.54% (active) in test [8], 47.5% in [9] and 10.3% in [10].
Consider `Nc1nc(N)c2c(n1)NC(c1ccc(Cl)cc1)CC(c1ccc(Nc3nc(NCCO)nc(Nc4ccc(Cl)cc4)n3)cc1)=N2` (stereo not given), for which the growth is 0.35% (active) in test [1]; -25.2% (active) in test [2]; 68.9% in [3]; 53% in test [4]; 43.6% in [5]; 51.4% in [6]. Besides, the growth is 47.5% in test [7], 83.4% in test [8], 107% in test [9] and 34.5% in test [10].
Consider `CCOC(=O)c1c(NC(=O)c2ccc(C(C)(C)C)cc2)sc2cc(OCCN3CCCCC3)ccc12`, for which the growth is 71.5% in test [1]; 16% in [2]; 97% in test [3]; 70.1% in [4]; 68.1% in test [5]; 90.6% in test [6]. Also, the growth was 99.7% in [7], 82.1% in [8], 100% in [9] and 89.3% in [10].
In the case of `COc1cc(OC)c(S(N)(=O)=O)cc1C(=O)/C=C/c1ccccc1`, the growth in [1] is 1.92% (active); in [2], 9.69% (active); in test [3], 68.1%; in test [4], 10.3%; in [5], -29.7% (active); in [6], 38.3%. Besides, the growth in test [7] was 58.3%; in test [8], 1.13% (active); in [9], 88.6%; in test [10], 45.9%.
In the case of `Cc1ccc(-c2cc3nc(C(Cl)Cl)nc(-c4ccccc4)n3n2)cc1`, the growth in [1] was 2.08% (active); in test [2] it was 90.4%; in test [3], 122%; in [4], 79.7%; in test [5], 70.4%; in test [6], 89%. Besides, the growth in test [7] is 79.8%; in [8], 90.8%; in test [9] it was 112%; in test [10], 112%.
On to `O=C(CCCCCCN1CC(=O)N2[C@@H](c3cccc(Cl)c3)c3[nH]c4ccccc4c3C[C@H]2C1=O)NO`, for which the growth is 46.3% in [1]; 24% in test [2]; 29.1% in [3]; 39.5% in test [4]; 9.1% (active) in test [5]; 64.4% in test [6]. Besides, the growth is 52% in test [7], 50.6% in test [8], 44% in test [9] and 45.6% in test [10].
`COC[C@]12CC[C@@H](C)[C@H](C)[C@H]1C1=CC[C@@H]3[C@@]4(C)CCCNC(C)(C)[C@@H]4CC[C@@]3(C)[C@]1(C)CC2`: the growth in [1] was 12.8%; in test [2] it was 0.992% (active); in [3], -36.7% (active); in test [4], 51.2%; in test [5], 56.2%; in test [6] it was 70.2%. For the same compound, the growth in test [7] was -74.2% (active); in test [8] it was 26.3%; in [9] it was 20.3%; in test [10] it was -48.3% (active).
Consider `CC(C)(C)OC(=O)N1CCN(S(=O)(=O)/N=C2\NC(=O)NC2=C(Cl)Cl)CC1`, for which the growth in test [1] was 101%; in test [2], 12.6%; in [3] it was 80.7%; in test [4] it was 80.7%; in test [5] it was 70.8%; in test [6], 97%. Also, the growth is 102% in [7], 99.1% in [8], 96.1% in test [9] and 103% in test [10].
On to `C/C(=C(/c1ccc(O)cc1)c1ccc(OCCN(C)C)cc1)c1ccc(Cl)cc1`, for which the growth is 65.2% in test [1]; 0.0711% (active) in test [2]; -47.9% (active) in test [3]; 31.1% in test [4]; 30.3% in test [5]; 61.8% in test [6]. Besides, the growth in test [7] was 80.9%; in test [8], -18.4% (active); in [9] it was -66.6% (active); in test [10], -70.7% (active).
For the compound `C#C[C@]1(O)CC[C@H]2[C@@H]3CC=C4c5sc(Nc6ccncc6)nc5CC[C@]4(C)[C@H]3CC[C@@]21C`, the growth in test [1] is 21%; in [2], 2.23% (active); in [3] it was -71.1% (active); in test [4], 21.7%; in test [5] it was -62.9% (active); in test [6] it was -15.9% (active). Further, the growth in [7] was -70.8% (active); in test [8], -61.1% (active); in [9], -44.3% (active); in [10], -49.7% (active).
On to `CCOC(=O)c1ccc(N/C=C/C(=O)c2ccccc2)cc1`, for which the growth in test [1] was 101%; in [2], 98.8%; in test [3] it was 107%; in test [4], 105%; in [5] it was 99%; in test [6], 102%. Moreover, the growth is 93.4% in test [7], 101% in [8], 108% in test [9] and 97% in test [10].
As to `CCOC(=O)/C=c1\sc2n(c1=O)C1C(NN=2)N(CC)C(=O)N1CC` (stereo not given), the growth in test [1] was 75.3%; in test [2], 24.1%; in test [3], 49.1%; in test [4] it was 66.8%; in [5], 70.2%; in test [6], 81.1%. Moreover, the growth in test [7] was 46%; in test [8], 54.4%; in test [9] it was 71.5%; in [10], 44.7%.
With `C#C[C@]1(O)CC[C@H]2[C@@H]3CC=C4c5sc(Nc6cccc(Cl)n6)nc5CC[C@]4(C)[C@H]3CC[C@@]21C`, the growth is 24.5% in test [1]; 3.91% (active) in test [2]; -20.2% (active) in [3]; 9.05% (active) in test [4]; -57.4% (active) in test [5]; -16.5% (active) in test [6]. Moreover, the growth in test [7] is -70.2% (active); in [8] it was -60.2% (active); in [9], -64.3% (active); in [10], -22.8% (active).
Regarding `O=S(=O)(Nc1cc(Cl)c(F)c(Cl)c1)c1ccc(-c2cnc(C3CC3)o2)cc1`, the growth in test [1] was 24.4%; in test [2] it was 15%; in test [3], 55%; in test [4] it was 56.2%; in test [5] it was 5.28% (active); in test [6] it was 73.9%. Moreover, the growth in test [7] was 16.8%; in [8] it was 19.2%; in test [9] it was 70.3%; in test [10], 23%.
`Cc1csc(Nc2cccc(Nc3nc(C)cs3)c2)n1`: the growth in test [1] was 83.8%; in test [2], 60.1%; in [3], 84.8%; in test [4], 79.2%; in test [5], 91%; in [6], 85.2%. In addition, the growth in [7] is 66.2%; in test [8], 83.8%; in [9] it was 89.7%; in test [10], 86%.
`O=C1Nc2ccc(Cl)cc2/C1=C/c1ccc(OCc2ccc(Br)cc2F)cc1`: the growth in test [1] was 101%; in test [2], 91.2%; in test [3], 100%; in test [4] it was 94.7%; in test [5] it was 85.3%; in test [6], 98.5%. Besides, the growth was 103% in [7], 99.4% in [8], 101% in test [9] and 90.1% in test [10].
With `O=C1c2c(c3c4cccnc4[nH]c3c3ccc4ccccc4c23)C(=O)N1CCN1CCNCC1`, the growth is 74.8% in test [1]; -35.5% (active) in test [2]; 92.3% in [3]; 89.9% in test [4]; 75.5% in test [5]; 78.3% in test [6]. For the same compound, the growth in [7] was 84.2%; in [8], 73.8%; in [9], 106%; in test [10], 64.4%.
In the case of `COc1ccc(-c2nc(SCC(C)C)nc(N/N=C\c3cccc([N+](=O)[O-])c3)c2C#N)cc1`, the growth in [1] was 70.5%; in [2] it was 57.1%; in test [3], 48.1%; in test [4], 30.5%; in test [5] it was 18.1%; in test [6], 43.6%. Further, the growth was 52.7% in test [7], 8.02% (active) in test [8], 89% in test [9] and 76.9% in test [10].
On to `CN1CCN(c2ccc(C(=O)/C=C/c3ccc(Cl)c(C(F)(F)F)c3)cc2)CC1`, for which the growth was 77.9% in test [1]; 7.64% (active) in [2]; 88.4% in test [3]; 83.3% in test [4]; 63.4% in test [5]; 87% in [6]. Besides, the growth in [7] is 103%; in test [8], 49.4%; in [9] it was 75.2%; in test [10], 87.2%.
Turning to `Cc1ccc(Nc2ncnc3c2c(C)nn3-c2ccc([N+](=O)[O-])cc2)cc1`, the growth is 89.4% in [1]; 69.1% in [2]; 84.7% in test [3]; 80.8% in test [4]; 60.8% in test [5]; 79.1% in [6]. The growth was 69.7% in [7], 74.4% in test [8], 93.3% in test [9] and 80.6% in [10].
Regarding `CN(C)c1ncc(/C=C2\SC(=S)N(Cc3ccccc3Cl)C2=O)s1`, the growth in test [1] was 97.8%; in test [2], 68%; in [3], 109%; in test [4], 83.9%; in test [5], 107%; in test [6], 94.3%. The growth was 66.4% in test [7], 74.5% in test [8], 98.5% in [9] and 94.1% in test [10].
`O=c1c2ccccc2nc(COc2ccccc2)n1/N=C/C=C/c1ccccc1`: the growth in [1] is 104%; in [2], 109%; in test [3], 96.9%; in test [4], 93.4%; in [5], 101%; in [6], 97.5%. In addition, the growth in test [7] is 102%; in test [8] it was 100%; in test [9] it was 95.3%; in test [10], 97.8%.
Consider `COc1ccc(-c2nc3cc(Cl)c(Cl)cc3n2CC(=O)N=Nc2c(O)[nH]c3ccc(Br)cc23)cc1`, for which the growth in test [1] was -48.4% (active); in test [2], 21.6%; in test [3], -38.5% (active); in test [4], 0.262% (active); in [5], -58.3% (active); in test [6], 9.74% (active). In addition, the growth was -50% (active) in [7], 14.9% in test [8], 61.9% in test [9] and -48.8% (active) in test [10].
As for `CCN1C(=O)N(CC)C2SC(N/N=C/c3ccccc3F)=NC21` (stereo not given), the growth in [1] was 16.6%; in [2] it was 9.76% (active); in test [3], 71.1%; in test [4], 24.1%; in [5], 46.4%; in test [6], 45.4%. Further, the growth in test [7] was 11.6%; in test [8], -16.7% (active); in test [9], 61%; in test [10], 17.2%.
For `CC1(COc2ccc3ncc(C#Cc4cncc(C(=O)Nc5cc(C(C)(C)C)on5)c4)n3n2)COC1`, the growth was 53.5% in test [1]; 16.2% in test [2]; 30.2% in [3]; 30.7% in test [4]; -2.4% (active) in test [5]; 53.9% in [6]. Further, the growth in test [7] was 22.6%; in test [8], 20.2%; in [9], 79.9%; in [10], 28.7%.
